Consider seven compounds from ChEMBL document CHEMBL1961873, “Compounds: GSK PKIS; Assays: Nanosyn kinase panel” (2012).

Assay [1] concerns the target T1, Ephrin type-B receptor 2 (Homo sapiens) (UniProt P29323).
T1 sequence (whole entry): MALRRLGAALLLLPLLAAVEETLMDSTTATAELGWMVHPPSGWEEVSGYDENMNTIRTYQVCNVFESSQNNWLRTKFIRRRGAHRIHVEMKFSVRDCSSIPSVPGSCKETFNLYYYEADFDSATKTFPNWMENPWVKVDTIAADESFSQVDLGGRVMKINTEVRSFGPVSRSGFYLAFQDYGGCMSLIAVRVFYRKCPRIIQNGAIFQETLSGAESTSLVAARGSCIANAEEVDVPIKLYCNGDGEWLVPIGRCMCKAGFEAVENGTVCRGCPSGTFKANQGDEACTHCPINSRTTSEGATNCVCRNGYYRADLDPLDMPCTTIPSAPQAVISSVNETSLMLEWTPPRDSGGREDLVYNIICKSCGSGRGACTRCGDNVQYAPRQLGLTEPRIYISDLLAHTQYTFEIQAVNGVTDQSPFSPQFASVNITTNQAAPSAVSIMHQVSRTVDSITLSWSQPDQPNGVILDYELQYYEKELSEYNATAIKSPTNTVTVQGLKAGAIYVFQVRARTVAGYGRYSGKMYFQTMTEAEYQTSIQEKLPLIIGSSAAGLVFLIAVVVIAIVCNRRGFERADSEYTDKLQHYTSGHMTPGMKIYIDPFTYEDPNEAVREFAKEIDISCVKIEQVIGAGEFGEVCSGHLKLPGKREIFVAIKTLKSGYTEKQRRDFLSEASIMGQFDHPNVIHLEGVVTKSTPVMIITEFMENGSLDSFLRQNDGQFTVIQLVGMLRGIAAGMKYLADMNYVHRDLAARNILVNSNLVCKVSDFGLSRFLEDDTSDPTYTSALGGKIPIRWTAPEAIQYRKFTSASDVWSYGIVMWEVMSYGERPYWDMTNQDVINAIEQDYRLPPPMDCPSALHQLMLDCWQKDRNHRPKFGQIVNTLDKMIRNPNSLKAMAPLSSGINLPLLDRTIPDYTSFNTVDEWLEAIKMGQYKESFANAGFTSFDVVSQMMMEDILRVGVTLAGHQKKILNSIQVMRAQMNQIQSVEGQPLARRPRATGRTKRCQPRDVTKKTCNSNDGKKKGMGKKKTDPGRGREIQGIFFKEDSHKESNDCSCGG
Particulars: at 1 µM.

The target of assay [2] is T2, Ephrin type-B receptor 3 (Homo sapiens) (UniProt P54753).
T2 sequence (whole entry): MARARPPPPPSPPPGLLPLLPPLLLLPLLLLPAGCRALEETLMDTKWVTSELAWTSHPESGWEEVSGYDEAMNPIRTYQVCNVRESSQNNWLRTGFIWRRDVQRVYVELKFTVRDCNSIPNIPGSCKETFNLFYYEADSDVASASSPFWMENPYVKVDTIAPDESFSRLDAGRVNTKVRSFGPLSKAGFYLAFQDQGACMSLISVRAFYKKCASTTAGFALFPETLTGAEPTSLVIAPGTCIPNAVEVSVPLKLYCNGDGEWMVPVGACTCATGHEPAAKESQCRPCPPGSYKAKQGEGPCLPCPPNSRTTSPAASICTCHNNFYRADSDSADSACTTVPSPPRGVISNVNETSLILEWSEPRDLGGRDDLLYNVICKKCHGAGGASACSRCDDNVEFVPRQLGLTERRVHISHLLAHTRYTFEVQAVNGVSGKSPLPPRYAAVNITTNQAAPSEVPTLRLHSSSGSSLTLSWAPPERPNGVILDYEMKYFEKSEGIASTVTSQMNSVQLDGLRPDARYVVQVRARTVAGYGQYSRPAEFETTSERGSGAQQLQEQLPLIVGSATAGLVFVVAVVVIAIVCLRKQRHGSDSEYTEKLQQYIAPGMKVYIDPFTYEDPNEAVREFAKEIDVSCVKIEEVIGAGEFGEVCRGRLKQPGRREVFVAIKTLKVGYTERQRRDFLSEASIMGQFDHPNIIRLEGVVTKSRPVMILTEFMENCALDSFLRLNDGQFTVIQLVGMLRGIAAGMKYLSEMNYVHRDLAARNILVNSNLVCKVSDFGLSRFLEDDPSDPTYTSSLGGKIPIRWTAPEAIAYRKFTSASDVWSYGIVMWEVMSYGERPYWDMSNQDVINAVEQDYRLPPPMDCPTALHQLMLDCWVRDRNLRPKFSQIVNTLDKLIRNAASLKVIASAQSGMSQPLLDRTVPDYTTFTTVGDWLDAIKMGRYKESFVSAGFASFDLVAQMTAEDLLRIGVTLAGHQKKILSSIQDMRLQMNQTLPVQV
The note with it: at 0.1 µM.

In assay [3] the target is T2, Ephrin type-B receptor 3 (Homo sapiens). The note with it: at 1 µM.
For assay [4], the target named is T3, Ephrin type-B receptor 4 (Homo sapiens) (UniProt P54760).
T3 sequence (whole entry): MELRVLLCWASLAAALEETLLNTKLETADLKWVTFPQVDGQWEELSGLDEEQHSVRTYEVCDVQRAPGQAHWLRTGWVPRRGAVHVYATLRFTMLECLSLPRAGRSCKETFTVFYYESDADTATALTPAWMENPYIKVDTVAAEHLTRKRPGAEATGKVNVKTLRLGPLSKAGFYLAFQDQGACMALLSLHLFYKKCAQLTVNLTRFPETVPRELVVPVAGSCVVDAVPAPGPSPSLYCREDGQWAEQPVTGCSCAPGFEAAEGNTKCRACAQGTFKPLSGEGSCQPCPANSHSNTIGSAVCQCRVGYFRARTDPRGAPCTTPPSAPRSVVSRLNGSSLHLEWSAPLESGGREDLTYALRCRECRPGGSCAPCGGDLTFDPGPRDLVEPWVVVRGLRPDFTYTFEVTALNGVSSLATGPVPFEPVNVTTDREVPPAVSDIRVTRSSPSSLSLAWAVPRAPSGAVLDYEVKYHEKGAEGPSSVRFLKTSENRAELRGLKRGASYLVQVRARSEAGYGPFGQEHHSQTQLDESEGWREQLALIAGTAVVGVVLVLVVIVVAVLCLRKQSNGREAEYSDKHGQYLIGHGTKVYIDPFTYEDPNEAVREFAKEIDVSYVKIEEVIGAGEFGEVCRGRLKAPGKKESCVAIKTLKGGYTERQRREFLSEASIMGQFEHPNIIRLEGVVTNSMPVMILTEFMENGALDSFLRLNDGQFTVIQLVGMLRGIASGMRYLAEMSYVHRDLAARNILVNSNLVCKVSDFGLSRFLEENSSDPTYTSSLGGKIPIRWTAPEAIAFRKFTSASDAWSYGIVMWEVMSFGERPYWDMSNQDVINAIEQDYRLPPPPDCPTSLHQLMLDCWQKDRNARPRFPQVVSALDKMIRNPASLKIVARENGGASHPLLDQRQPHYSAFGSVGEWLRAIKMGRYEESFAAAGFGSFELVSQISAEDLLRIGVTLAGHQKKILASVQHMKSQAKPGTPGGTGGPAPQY
The note with it: at 0.1 µM.

The target of assay [5] is T3, Ephrin type-B receptor 4 (Homo sapiens). The note with it: at 1 µM.
In assay [6] the target is Receptor tyrosine-protein kinase erbB-2 (Homo sapiens) (UniProt P04626). The note with it: at 0.1 µM.
Assay [7] has the same target. The note with it: at 1 µM.
Assay [8] concerns the target Receptor tyrosine-protein kinase erbB-4 (Homo sapiens) (UniProt Q15303). Particulars: at 0.1 µM.
For assay [9] the target is unchanged. Particulars: at 1 µM.
Assay [10] concerns the target Tyrosine-protein kinase Fer (Homo sapiens) (UniProt P16591). Particulars: at 0.1 µM.
The target is the same in assay [11]. Particulars: at 1 µM.
Assay [12] concerns the target Tyrosine-protein kinase Fes/Fps (Homo sapiens) (UniProt P07332). Particulars: at 0.1 µM.
Assay [13] has the same target. Particulars: at 1 µM.
Assay [14] deals with Fibroblast growth factor receptor 1 (Homo sapiens) (UniProt P11362). The note with it: at 0.1 µM.
Assay [15] has the same target. Particulars: at 1 µM.
Assay [16] deals with Fibroblast growth factor receptor 2 (Homo sapiens) (UniProt P21802). Particulars: at 0.1 µM.
Assay [17] shares this target. Particulars: at 1 µM.
For assay [18], the target named is Fibroblast growth factor receptor 3 (Homo sapiens) (UniProt P22607). Particulars: at 0.1 µM.
For assay [19] the target is unchanged. The note with it: at 1 µM.
Assay [20] deals with Fibroblast growth factor receptor 4 (Homo sapiens) (UniProt P22455). The note with it: at 0.1 µM.
Fibroblast growth factor receptor 4 (Homo sapiens), sequence (P22455 22-802 limits assumed): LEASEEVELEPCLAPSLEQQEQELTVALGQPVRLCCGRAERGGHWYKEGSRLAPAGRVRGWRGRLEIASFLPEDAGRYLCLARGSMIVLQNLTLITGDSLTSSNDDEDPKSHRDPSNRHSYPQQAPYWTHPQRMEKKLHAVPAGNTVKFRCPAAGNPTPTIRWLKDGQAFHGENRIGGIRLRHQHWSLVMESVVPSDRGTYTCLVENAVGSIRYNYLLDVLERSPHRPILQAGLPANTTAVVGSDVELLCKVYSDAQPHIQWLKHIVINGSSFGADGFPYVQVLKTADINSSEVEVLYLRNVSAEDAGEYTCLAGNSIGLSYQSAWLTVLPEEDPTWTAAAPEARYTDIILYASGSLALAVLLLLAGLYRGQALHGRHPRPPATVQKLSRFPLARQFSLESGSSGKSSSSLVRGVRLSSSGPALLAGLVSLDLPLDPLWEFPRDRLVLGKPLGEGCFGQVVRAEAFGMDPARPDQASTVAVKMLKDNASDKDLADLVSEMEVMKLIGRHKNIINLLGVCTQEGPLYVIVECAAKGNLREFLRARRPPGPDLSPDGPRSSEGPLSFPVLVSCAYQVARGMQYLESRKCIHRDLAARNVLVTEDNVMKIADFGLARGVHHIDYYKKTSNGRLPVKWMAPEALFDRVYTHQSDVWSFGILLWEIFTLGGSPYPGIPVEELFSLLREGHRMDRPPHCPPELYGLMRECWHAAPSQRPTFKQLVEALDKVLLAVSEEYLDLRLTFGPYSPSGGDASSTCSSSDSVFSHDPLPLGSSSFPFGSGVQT

Receptor tyrosine-protein kinase erbB-2 (Homo sapiens), sequence (P04626 whole entry): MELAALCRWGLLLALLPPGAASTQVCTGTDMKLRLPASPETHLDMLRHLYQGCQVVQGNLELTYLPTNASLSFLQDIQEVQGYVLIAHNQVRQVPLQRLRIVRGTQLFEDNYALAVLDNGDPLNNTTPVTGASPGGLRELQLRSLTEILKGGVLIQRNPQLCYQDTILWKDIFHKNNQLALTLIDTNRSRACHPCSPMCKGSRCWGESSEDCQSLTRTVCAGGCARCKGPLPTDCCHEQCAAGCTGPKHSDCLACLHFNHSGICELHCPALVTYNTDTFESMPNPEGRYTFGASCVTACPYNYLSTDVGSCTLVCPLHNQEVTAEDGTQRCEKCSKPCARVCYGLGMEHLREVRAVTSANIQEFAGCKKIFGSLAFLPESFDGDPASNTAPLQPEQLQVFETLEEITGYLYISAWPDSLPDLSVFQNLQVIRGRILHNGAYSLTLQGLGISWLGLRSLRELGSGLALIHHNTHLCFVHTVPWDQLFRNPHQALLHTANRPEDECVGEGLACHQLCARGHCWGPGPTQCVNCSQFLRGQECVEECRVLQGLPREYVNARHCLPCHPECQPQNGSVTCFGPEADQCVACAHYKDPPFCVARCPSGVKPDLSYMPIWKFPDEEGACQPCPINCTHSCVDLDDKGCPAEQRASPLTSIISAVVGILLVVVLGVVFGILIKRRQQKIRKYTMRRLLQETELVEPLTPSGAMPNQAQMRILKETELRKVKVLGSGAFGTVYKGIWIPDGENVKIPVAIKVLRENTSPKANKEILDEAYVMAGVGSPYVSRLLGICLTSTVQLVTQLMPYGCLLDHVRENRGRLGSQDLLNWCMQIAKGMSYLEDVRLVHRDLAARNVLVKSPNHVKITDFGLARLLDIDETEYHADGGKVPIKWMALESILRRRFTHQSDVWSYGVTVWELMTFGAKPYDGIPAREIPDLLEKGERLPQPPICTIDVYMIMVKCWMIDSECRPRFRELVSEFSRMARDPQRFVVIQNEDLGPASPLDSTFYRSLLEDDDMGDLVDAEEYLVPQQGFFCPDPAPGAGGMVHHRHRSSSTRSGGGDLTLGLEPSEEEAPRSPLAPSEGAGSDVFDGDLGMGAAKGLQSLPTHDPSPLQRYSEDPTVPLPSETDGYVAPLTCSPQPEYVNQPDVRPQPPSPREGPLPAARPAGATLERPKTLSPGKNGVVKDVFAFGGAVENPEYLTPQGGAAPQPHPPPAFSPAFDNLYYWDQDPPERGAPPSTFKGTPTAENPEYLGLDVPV
Tyrosine-protein kinase Fer (Homo sapiens), sequence (P16591 whole entry, looked up): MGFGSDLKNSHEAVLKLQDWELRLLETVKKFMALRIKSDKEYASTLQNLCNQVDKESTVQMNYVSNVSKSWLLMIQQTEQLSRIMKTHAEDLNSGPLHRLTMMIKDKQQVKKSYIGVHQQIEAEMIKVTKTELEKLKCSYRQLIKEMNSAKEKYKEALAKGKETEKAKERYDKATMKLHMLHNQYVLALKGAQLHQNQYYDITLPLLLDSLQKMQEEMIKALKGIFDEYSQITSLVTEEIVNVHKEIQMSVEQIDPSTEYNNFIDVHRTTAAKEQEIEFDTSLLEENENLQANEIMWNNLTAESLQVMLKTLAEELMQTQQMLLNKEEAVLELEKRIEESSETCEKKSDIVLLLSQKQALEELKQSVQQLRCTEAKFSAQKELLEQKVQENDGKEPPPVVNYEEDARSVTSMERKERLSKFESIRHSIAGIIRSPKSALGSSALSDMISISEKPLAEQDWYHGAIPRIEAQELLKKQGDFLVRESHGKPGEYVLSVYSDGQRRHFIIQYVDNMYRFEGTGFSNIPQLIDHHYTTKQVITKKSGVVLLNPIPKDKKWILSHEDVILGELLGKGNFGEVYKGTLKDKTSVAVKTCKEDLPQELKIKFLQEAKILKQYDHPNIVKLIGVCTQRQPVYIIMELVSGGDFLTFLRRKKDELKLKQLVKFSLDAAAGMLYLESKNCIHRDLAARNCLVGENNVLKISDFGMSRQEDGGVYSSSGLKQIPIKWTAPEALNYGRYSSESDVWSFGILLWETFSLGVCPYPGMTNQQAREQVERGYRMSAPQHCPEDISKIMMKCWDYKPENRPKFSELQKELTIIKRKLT
Receptor tyrosine-protein kinase erbB-4 (Homo sapiens), sequence (Q15303 whole entry): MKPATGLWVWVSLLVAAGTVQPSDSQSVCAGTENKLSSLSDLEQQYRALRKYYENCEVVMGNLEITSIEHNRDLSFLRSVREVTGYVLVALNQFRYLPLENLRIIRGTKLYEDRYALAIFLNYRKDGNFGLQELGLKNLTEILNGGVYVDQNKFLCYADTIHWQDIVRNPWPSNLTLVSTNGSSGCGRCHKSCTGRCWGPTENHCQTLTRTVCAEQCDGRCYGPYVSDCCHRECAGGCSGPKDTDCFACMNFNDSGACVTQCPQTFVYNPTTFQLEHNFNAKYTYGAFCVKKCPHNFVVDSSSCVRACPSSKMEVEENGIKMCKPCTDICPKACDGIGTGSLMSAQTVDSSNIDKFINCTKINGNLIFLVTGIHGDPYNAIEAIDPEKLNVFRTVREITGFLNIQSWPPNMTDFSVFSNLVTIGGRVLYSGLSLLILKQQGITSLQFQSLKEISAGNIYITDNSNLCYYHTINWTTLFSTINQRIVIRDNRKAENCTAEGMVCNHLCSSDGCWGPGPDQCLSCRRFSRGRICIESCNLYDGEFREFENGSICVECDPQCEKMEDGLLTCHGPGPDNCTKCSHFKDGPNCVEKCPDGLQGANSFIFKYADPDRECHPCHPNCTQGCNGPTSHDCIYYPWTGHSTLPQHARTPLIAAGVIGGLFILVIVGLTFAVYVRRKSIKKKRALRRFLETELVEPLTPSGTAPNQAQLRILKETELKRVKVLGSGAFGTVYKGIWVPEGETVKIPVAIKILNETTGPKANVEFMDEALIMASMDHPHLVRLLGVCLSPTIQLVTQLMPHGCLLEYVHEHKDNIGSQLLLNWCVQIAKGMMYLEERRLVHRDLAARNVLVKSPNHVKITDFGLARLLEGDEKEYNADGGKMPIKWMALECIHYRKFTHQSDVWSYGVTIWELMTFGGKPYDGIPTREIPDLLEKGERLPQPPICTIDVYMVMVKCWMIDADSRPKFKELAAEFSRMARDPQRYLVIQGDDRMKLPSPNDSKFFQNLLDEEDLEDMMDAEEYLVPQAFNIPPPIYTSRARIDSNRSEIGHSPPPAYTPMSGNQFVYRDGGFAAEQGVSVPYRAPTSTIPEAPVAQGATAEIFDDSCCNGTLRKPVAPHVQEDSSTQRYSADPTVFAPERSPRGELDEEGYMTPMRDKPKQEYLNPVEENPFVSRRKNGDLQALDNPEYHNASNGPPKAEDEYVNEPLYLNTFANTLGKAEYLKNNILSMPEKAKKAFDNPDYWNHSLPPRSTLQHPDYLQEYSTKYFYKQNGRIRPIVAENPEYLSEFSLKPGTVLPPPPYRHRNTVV
Fibroblast growth factor receptor 1 (Homo sapiens), sequence (P11362 22-822 limits assumed): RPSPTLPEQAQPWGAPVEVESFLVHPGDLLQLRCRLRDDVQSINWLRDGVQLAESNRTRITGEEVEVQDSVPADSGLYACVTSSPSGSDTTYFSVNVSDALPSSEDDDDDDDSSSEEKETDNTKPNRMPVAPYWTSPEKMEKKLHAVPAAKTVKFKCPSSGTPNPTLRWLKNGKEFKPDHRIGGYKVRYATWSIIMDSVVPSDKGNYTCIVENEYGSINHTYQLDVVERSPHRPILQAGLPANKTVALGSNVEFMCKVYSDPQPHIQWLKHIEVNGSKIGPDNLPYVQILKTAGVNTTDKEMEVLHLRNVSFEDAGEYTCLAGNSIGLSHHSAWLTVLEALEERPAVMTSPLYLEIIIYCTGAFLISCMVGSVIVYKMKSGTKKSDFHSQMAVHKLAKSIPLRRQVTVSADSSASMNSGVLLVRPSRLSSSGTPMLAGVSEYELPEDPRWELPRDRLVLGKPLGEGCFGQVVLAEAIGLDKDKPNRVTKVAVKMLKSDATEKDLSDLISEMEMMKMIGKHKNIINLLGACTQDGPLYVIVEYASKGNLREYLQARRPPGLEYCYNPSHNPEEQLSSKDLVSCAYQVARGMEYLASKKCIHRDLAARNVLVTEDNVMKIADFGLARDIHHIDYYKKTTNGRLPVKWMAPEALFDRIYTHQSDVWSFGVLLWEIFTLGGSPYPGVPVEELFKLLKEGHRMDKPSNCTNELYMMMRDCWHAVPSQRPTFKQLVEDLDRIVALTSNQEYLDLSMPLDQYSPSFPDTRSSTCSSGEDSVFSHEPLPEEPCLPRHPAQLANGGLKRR

Broadly, the inhibition is the change of the read-out against control, counted positive when it falls. As to `CCOc1ccc2c(-c3ccnc(Nc4cccc(C(F)(F)F)c4)n3)cnn2n1`, the inhibition came out at 9.64% in assay [1]; 3.96% in assay [2]; 2.33% in assay [3]; 1.01% in assay [4]; 2.81% in assay [5]; 4.13% in assay [6]. The inhibition was 2.54% in assay [7]; 7.09% in assay [8]; 6.85% in assay [9]; 1.8% in [10]; 7.63% in assay [11]; 2.3% in assay [12]. In addition, the inhibition in [13] stood at 2.59%; in assay [14], 2.54%; in assay [15], 7.08%; in assay [16] it was 3.04%; in assay [17] it was 7.12%; in assay [18] it was 2.18%. Also, the inhibition in [19] was 5.74%; in assay [20], -0.43%.
Turning to `CCn1cc(-c2ccnc3[nH]ccc23)c(-c2cccc(NC(=O)Nc3ccc(OCc4ccccc4)cc3)c2)n1`, the inhibition in assay [1] is -2.78%; in [2], 0.02%; in assay [3] it was 0.9%; in assay [4], -1.27%; in assay [5] it was 3.47%; in assay [6], 2.85%. The inhibition stood at 2.75% in [7]; 9.5% in assay [8]; 63.5% in assay [9]; 0.08% in assay [10]; 5.87% in assay [11]; 0.81% in assay [12]. For the same compound, the inhibition is 2.87% in assay [13]; -0.96% in assay [14]; -2.55% in assay [15]; -0.49% in assay [16]; 0.34% in assay [17]; -0.88% in [18]. Moreover, the values for the inhibition in assay [19] and in [20] were 0.39% and -0.55%, respectively.
Turning to `CN1CCC(n2cnc(-c3ccc(F)cc3)c2-c2ccnc(N)n2)CC1`, the inhibition was 11.7% in [1]; 4.01% in assay [2]; 1.1% in [3]; 1.15% in assay [4]; 2.9% in [5]; 1.81% in [6]. In addition, the inhibition in [7] is 3.61%; in assay [8] it was 8.28%; in assay [9], 18.6%; in assay [10] it was 1.42%; in assay [11], 8.24%; in assay [12], 2.63%. For the same compound, the inhibition in assay [13] was 2.33%; in [14], -0.33%; in assay [15], -2.26%; in assay [16] it was 1.68%; in [17], 4.49%; in [18], 3.51%. Besides, the inhibition was found to be 4.31% in assay [19] and 1.4% in [20].
As for `COC(=O)c1sc(-n2cnc3cc(OC)c(OC)cc32)cc1OCc1ccccc1C(F)(F)F`, the inhibition in assay [1] amounted to 10.3%; in assay [2], 7.34%; in assay [3], 6.47%; in assay [4], 2.86%; in [5], 3.16%; in [6] it was 3.29%. Further, the inhibition in [7] was -2.49%; in [8], 8.62%; in [9], 11%; in assay [10], 1.07%; in assay [11], 4.19%; in assay [12], 3.47%. Besides, the inhibition in [13] was determined as 3.74%; in [14], 3.22%; in assay [15], 12.9%; in assay [16], 3.5%; in assay [17] it was 23%; in [18], 6.13%. Also, the values for the inhibition in [19] and in [20] were 13.9% and -3.87%, respectively.
Take `COC(=O)Nc1nc2ccc(S(=O)(=O)c3ccc(NC(=O)Nc4cc(C(F)(F)F)ccc4F)cc3)cc2[nH]1`: the inhibition in assay [1] stood at 14.7%; in assay [2], 5.22%; in [3], 0.8%; in assay [4], 2.15%; in assay [5], 3.46%; in [6] it was 0.46%. For the same compound, the inhibition in assay [7] is -2.51%; in [8] it was 9.54%; in [9] it was 12.2%; in assay [10], 3.79%; in assay [11] it was 2.04%; in assay [12], 2.47%. The inhibition worked out at 2.5% in assay [13]; 3.55% in assay [14]; 2.11% in assay [15]; 2.63% in [16]; 7.81% in assay [17]; 4.85% in assay [18]. Moreover, the values for the inhibition in assay [19] and in [20] were 4.38% and -1.95%, respectively.
Consider `COc1ccc2c(-c3ccnc(Nc4cccc(OC(F)(F)F)c4)n3)cnn2n1`, for which the inhibition in assay [1] came out at 14.9%; in assay [2], 3.51%; in [3] it was 5.86%; in [4] it was 0.79%; in assay [5], 4.73%; in assay [6], 1.6%. Also, the inhibition was 2.79% in assay [7]; 8.76% in [8]; 9.71% in [9]; 4.88% in [10]; 16.5% in assay [11]; 3.41% in assay [12]. Further, the inhibition in assay [13] amounted to 8.88%; in assay [14], 1.54%; in assay [15] it was 0.82%; in assay [16] it was 11.6%; in assay [17], 6.91%; in [18] it was 5.66%. In addition, the inhibition in assay [19] was 6.19%; in [20] it was 1.76%.
As for `CN(C)CCOc1ccc(-c2nc(-c3ccncc3)c(-c3ccc4c(c3)CC/C4=N\O)[nH]2)cc1`, the inhibition stood at 11.7% in assay [1]; 3.83% in assay [2]; 3.2% in assay [3]; 1.85% in [4]; 2.33% in assay [5]; 2.46% in assay [6]. Besides, the inhibition in [7] was 2.61%; in assay [8] it was 10%; in assay [9] it was 15%; in [10], 1.86%; in [11] it was 5.81%; in assay [12], 2.16%. In addition, the inhibition in assay [13] amounted to 2.53%; in [14], 6.05%; in assay [15] it was 2.14%; in assay [16], 4.67%; in assay [17] it was 4.48%; in assay [18] it was 5.89%. Further, the values for the inhibition in assay [19] and in assay [20] were 4.69% and 0.23%, respectively.
